Experiment [1] can be described thus: Caspase-3/7 induction in HepG2 cells by small molecules, qHTS assay (AID 1346978). Note: nearly all actives have a fitted effect of over 15% in size. The gist of the method:
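Wild-type HepG2 cells, 2,000/well, settled 5 hr at 37 C and 5% CO2, then compound-treated for 17 hr; caspase-3/7 activity read by luminescent Caspase-Glo 3/7 after 30 min at room temperature.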

Experiment [2] in a line: Caspase-3/7 induction in CHO-K1 cells by small molecules, qHTS cell viability counter screen (AID 1346979). Note: nearly all actives have a fitted effect of over 35% in size. The gist of the method: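 CellTiter-Fluor viability check, qHTS format: wild-type CHO-K1, 16hr compound treatment, 1hr reagent incubation, fluorescence read.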
The nature of experiment [3]: Caspase-3/7 induction in HepG2 cells by small molecules, qHTS cell viability counter screen (AID 1346981). Note: series mostly up to about 92 µM; nearly all actives have a fitted effect of over 30% in size. In short, it runs like this: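 Fluorescence read-out of live-cell protease activity (CellTiter-Fluor) after 1 hr with reagent. This was measured in the same wells as the caspase-3/7 luminescence, on HepG2 cells exposed to DMSO-dissolved compounds for 16 hr at 37 C.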

Experiment [4] concerns the target Nuclear receptor subfamily 1 group I member 2 (Homo sapiens) (UniProt O75469). The experiment in a line: Human pregnane X receptor (PXR) small molecule agonists, qHTS assay (AID 1346982). Note: nearly all actives have a fitted effect of over 35% in size. The gist of the method:
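HepG2 PXR-Luc reporter line, 5% charcoal-stripped FBS; 5 hr pre-incubation, compound (DMSO) 24 hr at 37 C/5% CO2; ONE-Glo 30 min RT; luminescence read-out.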

Experiment [5] has as its target Cytochrome P450 2D6 (Homo sapiens) (UniProt P10635). Description: Cytochrome P450 Family 2 Subfamily D Member 6 (CYP2D6) small molecule antagonists: luciferase reporter qHTS assay (AID 1671196). Note: series mostly up to about 120 µM; nearly all actives have a fitted effect of over 50% in size. In short, it runs like this:
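Luminogenic proluciferin substrate, CYP2D6 enzyme; 10 min RT preincubation with compound, NADPH regeneration system added, 1 h RT. Stop/detection reagent, 20 min RT, luminescence read (RLU). Signal proportional to CYP activity.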

Experiment [6] deals with Cytochrome P450 2C19 (Homo sapiens) (UniProt P33261). Description: Cytochrome P450 Family 2 Subfamily C Member 19 (CYP2C19) small molecule antagonists: luciferase reporter qHTS assay (AID 1671197). Note: nearly all actives have a fitted effect of over 65% in size. Note: potency is the fitted concentration of half-maximal effect. The gist of the method: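 First, compounds are pinned into enzyme-substrate mix and held 10 min at room temperature. Second, NADPH regeneration solution is added and plates incubate 1 h at 37C. Third, detection reagent is added and luminescence read after 20 min.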

The target of experiment [7] is Cytochrome P450 2C9 (Homo sapiens) (UniProt P11712). Description: Cytochrome P450 Family 2 Subfamily C Member 9 (CYP2C9) small molecule antagonists: luciferase reporter qHTS assay (AID 1671198). Note: series mostly up to about 120 µM; nearly all actives have a fitted effect of over 50% in size. In short, it runs like this: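 P450-Glo proluciferin substrate with CYP2C9 enzyme; 10 min RT preincubation, then NADPH regeneration 1 h at 37C; luciferin detection reagent 20 min RT, luminescence in relative luminescence units.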

Experiment [8] addresses Voltage-gated inwardly rectifying potassium channel KCNH2 (Homo sapiens) (UniProt Q12809). Description: Human Ether-a-go-go-Related Gene (hERG) channel small molecule antagonists: fluorescence cell-based qHTS assay (AID 1671200). Note: nearly all actives have a fitted effect of over 50% in size. Note: potency is the fitted concentration of half-maximal effect. In short, it runs like this:
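Kinetic two-minute fluorescence traces, sampled at 1 s, were collected following thallium stimulus of U2OS cells (1000 per well) that had been cultured overnight at 37 C and loaded with FluxOR II.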

Experiment [9] is described as follows: Caspase-3/7 induction in CHO-K1 cells by small molecules, qHTS assay (AID 1346980). Note: nearly all actives have a fitted effect of over 15% in size. The gist of the method:
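Wild-type CHO-K1 cells exposed to compounds for 17hr at 37 C, 5% CO2. Caspase-3/7 activity then measured by Caspase-Glo 3/7 luminescence after 30min at room temperature.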

Experiment [10] addresses Nuclear receptor subfamily 1 group I member 2 (Rattus norvegicus) (UniProt Q9R1A7). Description: Rat pregnane X receptor (rPXR) activation by small molecules, qHTS assay (AID 1346983). Note: nearly all actives have a fitted effect of over 20% in size. Particulars: rPXR luciferase reporter cells, One-Glo luminescence, 24 h; max activation: active compounds read high. The gist of the method:
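Cell-based rPXR activation assay: rPXR cells, 2,000 per well, rested 5hr at 37 C, then exposed to compounds in DMSO for 24 hr at 37 C. Luciferase activity read by One-Glo luminescence after 30 min at room temperature.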

Experiment [11] addresses Nuclear receptor subfamily 1 group I member 2 (Homo sapiens) (UniProt O75469). Description: CYP3A4 induction through human pregnane X receptor (PXR) by small molecules, qHTS assay (AID 1346984). Note: nearly all actives have a fitted effect of over 40% in size. The gist of the method: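 HepG2-derived DPX-2 line carrying PXR plus a CYP3A4-promoter luciferase reporter; cells plated 5 hr, compound-exposed 24 hr at 37C. CYP3A4 activity probed with 3uM (final) Luciferin-IPA for 3hr, then luciferase read after One-Glo.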

Experiment [12] shares this target. The experiment in a line: Human pregnane X receptor (PXR) activation by small molecules, qHTS assay (AID 1346985). Note: nearly all actives have a fitted effect of over 40% in size. The gist of the method: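 DPX-2 cells (HepG2 co-transfected with a PXR response element and a CYP3A4-promoter luciferase construct) were seeded at 2,000 per well, rested 5 hr at 37C, then exposed to DMSO-dissolved compounds for 24 hr. Activation was read as luciferase luminescence.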

The target in experiment [13] is Cytochrome P450 1A2 (Homo sapiens) (UniProt P05177). Description: Cytochrome P450 Family 1 Subfamily A Member 2 (CYP1A2) small molecule antagonists: luciferase reporter qHTS assay (AID 1671199). Note: nearly all actives have a fitted effect of over 50% in size. Note: potency is the fitted concentration of half-maximal effect. The gist of the method: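 Luminescence readout (relative luminescence units) after luciferin detection reagent, 20 min RT. Preceded by 1 h room-temperature CYP1A2 reaction with NADPH regeneration solution following 10 min compound preincubation with enzyme and proluciferin substrate. Furafylline positive control.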

Experiment [14] has as its target Cytochrome P450 3A4 (Homo sapiens) (UniProt P08684). Description: Cytochrome P450 Family 3 Subfamily A Member 4 (CYP3A4) small molecule antagonists: luciferase reporter qHTS assay (AID 1671201). Note: nearly all actives have a fitted effect of over 50% in size. Note: potency is the fitted concentration of half-maximal effect. In short, it runs like this:
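Proluciferin-to-luciferin conversion by CYP3A4, NADPH-regenerated, 1 h RT; luminescence read as RLU. Ketoconazole as control.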

SMILES strings stand for the structures. Unmarked numbers belong to inactive results. Records with an inconclusive call do not appear. Calls of active or inactive are those of the source. Calls come from the whole dose curve; as a rule, active = well fitted curve in the direction sought with a large enough effect in the repeat runs; inconclusive = weak or mixed curves; inactive = no such curve, though single readings can be large; an effect the other way counts as inactive or inconclusive.
% is set by controls: 0 for no effect and ±100 for the full control effect.

Sequence of Cytochrome P450 1A2 (Homo sapiens) (P05177 whole entry, looked up): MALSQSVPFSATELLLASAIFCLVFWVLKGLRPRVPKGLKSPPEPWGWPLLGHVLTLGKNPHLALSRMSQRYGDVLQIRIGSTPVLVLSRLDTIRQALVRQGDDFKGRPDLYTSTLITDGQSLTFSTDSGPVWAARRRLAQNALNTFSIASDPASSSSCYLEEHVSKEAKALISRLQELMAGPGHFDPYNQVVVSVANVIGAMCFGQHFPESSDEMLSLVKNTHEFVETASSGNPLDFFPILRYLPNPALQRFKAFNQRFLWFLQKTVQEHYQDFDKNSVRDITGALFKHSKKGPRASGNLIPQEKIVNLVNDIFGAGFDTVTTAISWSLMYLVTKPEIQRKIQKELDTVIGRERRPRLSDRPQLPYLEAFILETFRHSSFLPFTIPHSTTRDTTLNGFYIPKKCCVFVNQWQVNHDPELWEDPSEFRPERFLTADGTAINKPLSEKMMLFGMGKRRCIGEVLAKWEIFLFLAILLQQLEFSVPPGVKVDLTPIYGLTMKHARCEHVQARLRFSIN
Sequence of Voltage-gated inwardly rectifying potassium channel KCNH2 (Homo sapiens) (Q12809 whole entry, looked up): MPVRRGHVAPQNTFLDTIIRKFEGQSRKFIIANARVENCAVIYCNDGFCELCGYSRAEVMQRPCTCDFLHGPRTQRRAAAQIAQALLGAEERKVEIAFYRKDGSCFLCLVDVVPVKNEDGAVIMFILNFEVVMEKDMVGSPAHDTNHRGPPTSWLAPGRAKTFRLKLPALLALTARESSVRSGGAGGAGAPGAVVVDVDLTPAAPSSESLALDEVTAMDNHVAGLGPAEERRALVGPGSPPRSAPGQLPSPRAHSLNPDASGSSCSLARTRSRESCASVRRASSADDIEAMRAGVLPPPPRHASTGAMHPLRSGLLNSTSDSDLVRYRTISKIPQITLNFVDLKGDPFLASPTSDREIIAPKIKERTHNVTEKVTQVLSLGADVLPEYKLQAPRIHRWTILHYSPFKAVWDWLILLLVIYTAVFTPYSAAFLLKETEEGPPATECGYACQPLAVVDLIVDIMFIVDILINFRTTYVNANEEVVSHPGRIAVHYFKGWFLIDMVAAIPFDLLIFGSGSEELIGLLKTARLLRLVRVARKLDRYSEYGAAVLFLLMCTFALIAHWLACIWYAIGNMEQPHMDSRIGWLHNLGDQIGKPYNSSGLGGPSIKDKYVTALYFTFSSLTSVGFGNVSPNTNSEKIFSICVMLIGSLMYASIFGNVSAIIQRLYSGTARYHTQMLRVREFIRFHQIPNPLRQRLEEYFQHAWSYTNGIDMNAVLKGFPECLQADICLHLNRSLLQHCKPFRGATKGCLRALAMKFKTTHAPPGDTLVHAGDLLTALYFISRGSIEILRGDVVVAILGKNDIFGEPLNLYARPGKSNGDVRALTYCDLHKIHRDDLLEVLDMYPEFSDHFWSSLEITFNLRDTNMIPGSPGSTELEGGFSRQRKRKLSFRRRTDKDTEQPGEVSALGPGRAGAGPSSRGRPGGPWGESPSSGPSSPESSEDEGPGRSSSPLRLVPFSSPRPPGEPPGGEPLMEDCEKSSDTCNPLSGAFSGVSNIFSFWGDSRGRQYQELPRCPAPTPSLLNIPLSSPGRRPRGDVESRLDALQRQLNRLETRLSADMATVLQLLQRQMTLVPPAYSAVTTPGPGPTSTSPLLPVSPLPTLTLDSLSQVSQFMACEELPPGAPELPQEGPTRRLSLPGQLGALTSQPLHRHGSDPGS
Sequence of Nuclear receptor subfamily 1 group I member 2 (Homo sapiens) (O75469 whole entry, looked up): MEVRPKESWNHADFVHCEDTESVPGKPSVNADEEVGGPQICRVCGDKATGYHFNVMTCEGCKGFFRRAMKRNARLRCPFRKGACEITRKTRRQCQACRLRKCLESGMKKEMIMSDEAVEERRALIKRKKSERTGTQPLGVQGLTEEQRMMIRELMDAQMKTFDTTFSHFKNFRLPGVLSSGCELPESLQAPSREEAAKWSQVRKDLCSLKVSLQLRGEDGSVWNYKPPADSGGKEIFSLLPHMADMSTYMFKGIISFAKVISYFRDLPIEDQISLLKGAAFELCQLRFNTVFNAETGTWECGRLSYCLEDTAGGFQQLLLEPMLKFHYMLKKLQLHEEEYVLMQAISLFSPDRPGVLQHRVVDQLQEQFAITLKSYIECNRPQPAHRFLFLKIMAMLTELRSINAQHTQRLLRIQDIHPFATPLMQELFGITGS
Sequence of Cytochrome P450 2C9 (Homo sapiens) (P11712 whole entry, looked up): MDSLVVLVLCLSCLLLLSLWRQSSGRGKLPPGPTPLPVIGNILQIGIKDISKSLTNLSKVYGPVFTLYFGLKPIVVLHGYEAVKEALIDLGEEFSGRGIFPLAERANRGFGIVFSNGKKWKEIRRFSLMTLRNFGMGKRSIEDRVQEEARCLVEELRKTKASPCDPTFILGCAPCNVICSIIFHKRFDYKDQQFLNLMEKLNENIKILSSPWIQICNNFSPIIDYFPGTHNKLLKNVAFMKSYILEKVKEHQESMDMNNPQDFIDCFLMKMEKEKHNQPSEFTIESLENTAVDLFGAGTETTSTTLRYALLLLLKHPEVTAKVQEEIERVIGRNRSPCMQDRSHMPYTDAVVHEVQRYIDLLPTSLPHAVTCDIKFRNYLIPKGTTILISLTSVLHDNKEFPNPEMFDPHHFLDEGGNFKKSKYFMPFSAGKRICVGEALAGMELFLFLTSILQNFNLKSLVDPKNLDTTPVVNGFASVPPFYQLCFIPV
Sequence of Cytochrome P450 2D6 (Homo sapiens) (P10635 whole entry, looked up): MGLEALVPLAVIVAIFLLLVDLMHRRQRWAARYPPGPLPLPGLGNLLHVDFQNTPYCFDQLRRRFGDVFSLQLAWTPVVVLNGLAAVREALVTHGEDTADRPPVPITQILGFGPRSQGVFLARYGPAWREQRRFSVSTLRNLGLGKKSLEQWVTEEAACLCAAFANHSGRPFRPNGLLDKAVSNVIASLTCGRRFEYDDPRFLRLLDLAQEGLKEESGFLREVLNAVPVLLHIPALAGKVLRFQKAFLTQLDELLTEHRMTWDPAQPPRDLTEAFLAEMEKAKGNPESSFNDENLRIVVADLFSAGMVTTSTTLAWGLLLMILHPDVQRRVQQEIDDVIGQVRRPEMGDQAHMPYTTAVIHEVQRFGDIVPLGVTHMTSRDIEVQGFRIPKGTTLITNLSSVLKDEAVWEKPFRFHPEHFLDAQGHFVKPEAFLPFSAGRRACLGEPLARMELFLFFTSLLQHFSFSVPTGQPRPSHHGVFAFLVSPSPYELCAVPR
Sequence of Cytochrome P450 2C19 (Homo sapiens) (P33261 whole entry, looked up): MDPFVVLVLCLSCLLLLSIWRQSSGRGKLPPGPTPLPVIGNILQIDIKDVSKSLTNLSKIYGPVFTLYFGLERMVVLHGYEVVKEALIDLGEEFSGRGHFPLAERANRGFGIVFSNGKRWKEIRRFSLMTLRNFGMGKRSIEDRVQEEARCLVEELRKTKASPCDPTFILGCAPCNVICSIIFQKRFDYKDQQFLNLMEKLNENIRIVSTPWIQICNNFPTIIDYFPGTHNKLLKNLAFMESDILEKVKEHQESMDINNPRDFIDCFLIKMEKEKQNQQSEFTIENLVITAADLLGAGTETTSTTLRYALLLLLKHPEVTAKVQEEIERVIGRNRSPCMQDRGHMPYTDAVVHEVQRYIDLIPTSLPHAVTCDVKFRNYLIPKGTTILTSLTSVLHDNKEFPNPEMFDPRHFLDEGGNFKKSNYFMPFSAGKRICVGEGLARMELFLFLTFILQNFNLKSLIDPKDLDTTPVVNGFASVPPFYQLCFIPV
Sequence of Nuclear receptor subfamily 1 group I member 2 (Rattus norvegicus) (Q9R1A7 whole entry, looked up): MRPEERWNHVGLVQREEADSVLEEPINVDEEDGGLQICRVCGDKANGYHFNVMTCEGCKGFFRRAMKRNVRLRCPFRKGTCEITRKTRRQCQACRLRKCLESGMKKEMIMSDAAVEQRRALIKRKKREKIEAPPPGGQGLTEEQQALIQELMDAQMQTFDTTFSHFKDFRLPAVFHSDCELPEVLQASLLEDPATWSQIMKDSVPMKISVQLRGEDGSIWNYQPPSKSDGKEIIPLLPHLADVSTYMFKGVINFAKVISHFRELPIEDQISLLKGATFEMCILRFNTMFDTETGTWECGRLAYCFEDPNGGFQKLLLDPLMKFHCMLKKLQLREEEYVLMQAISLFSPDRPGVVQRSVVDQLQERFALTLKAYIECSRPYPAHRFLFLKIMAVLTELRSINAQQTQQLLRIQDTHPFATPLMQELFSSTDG
Sequence of Cytochrome P450 3A4 (Homo sapiens) (P08684 whole entry, looked up): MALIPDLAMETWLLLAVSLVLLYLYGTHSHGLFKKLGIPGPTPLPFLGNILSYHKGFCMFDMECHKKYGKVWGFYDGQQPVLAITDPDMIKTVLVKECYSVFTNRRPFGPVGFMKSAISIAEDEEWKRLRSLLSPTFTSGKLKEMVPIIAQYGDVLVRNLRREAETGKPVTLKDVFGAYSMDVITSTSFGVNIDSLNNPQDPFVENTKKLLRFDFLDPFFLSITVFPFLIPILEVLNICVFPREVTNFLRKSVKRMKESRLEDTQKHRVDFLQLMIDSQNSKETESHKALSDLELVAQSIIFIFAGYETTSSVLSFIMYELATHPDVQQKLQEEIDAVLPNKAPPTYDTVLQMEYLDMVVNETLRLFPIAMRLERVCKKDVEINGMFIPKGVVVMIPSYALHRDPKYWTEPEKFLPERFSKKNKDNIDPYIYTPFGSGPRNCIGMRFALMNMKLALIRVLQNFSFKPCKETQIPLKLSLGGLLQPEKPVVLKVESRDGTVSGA

On to `CCO[Si](OCC)(OCC)c1ccccc1`, for which, in experiment [1], the compound was called inactive. Further, the Potency entry in experiment [2], in [3], in experiment [4], in experiment [5], in experiment [6] and in experiment [7] was “inactive” in each case. The Potency entry in [8] was “inactive”.
As to `CC(=O)Oc1cccc(C)c1`, the Potency entry in experiment [2], in experiment [3], in experiment [4], in experiment [11], in [12] and in experiment [5] was “inactive” throughout. Moreover, the Potency result in experiment [6], in experiment [7], in experiment [13], in experiment [8] and in experiment [14] was “inactive” each time. Also, the compound was called inactive in experiment [9]. Also, the max activation in experiment [10] is -3.04%.
For `Nc1ccn([C@@H]2O[C@H](CO)[C@@H](O)C2(F)F)c(=O)n1`, the result in experiment [1] was inactive. Further, the Potency entry in experiment [3], in [11], in [12], in [5], in experiment [6] and in [7] was “inactive” each time. Further, the Potency entry in experiment [8] and in experiment [14] was “inactive” throughout. In [10], the max activation was -12%.
On to `CCC(C)(CN(C)C)OC(=O)c1ccccc1` (stereo not drawn), for which the compound was classed as inactive in experiment [1]. For the same compound, the Potency result in [2] and in [3] was “inactive” throughout. In addition, the max activation in [10] was -1.69%.
As to `CCN1C=CN(C)C1C` (stereo not drawn), the compound was called inactive in experiment [1] and in [9]. Further, the Potency entry in experiment [3], in experiment [4], in experiment [5], in experiment [6], in experiment [7] and in experiment [13] was “inactive” in each case. Moreover, the Potency entry in [8] and in experiment [14] was “inactive” each time.
Take `NCCCC[C@H](N[C@@H](CCc1ccccc1)C(=O)O)C(=O)N1CCC[C@H]1C(=O)O`: the compound was classed as inactive in experiment [1]. In addition, the Potency entry in [2], in [3], in experiment [5], in [6] and in [7] was “inactive” throughout. Moreover, in experiment [10], the max activation was -3.44%.
Consider `CCC1C(=O)OCC1Cc1cncn1C` (stereo not drawn), for which, in experiment [1], the compound was classed as inactive. Moreover, the Potency entry in [3], in experiment [4], in [11], in experiment [12], in experiment [5] and in [6] was “inactive” throughout. Further, the Potency entry in experiment [13] and in experiment [8] was “inactive” each time. The max activation in experiment [10] is -2.44%. Also, in [14], the Potency was 11 µM (active).
`[O-][n+]1cccc(CO)c1`: the Potency result in experiment [2], in experiment [3], in experiment [4], in experiment [11], in experiment [12] and in experiment [5] was “inactive” each time. Besides, the Potency entry in experiment [6], in experiment [7], in experiment [13], in experiment [8] and in experiment [14] was “inactive” in each case. Further, the result in experiment [9] was inactive. In addition, the max activation in experiment [10] is -1.15%.
On to `COCCOCC(OC)OC`, for which, in experiment [1], the compound was classed as inactive. Further, the Potency entry in experiment [2], in experiment [3], in experiment [4], in experiment [5], in experiment [6] and in [7] was “inactive” throughout. For the same compound, the Potency result in experiment [8] and in [14] was “inactive” throughout.
With `N[C@@H](CCC(=O)O)C(=O)O`, in experiment [1], the result was inactive. Further, the Potency result in experiment [2], in experiment [3], in experiment [4], in [8] and in experiment [14] was “inactive” throughout. Besides, the Potency in [6] is 71 µM (active); in experiment [13], 39.9 µM (active).
Regarding `CCCCOCCOC(=O)COc1cc(Cl)c(Cl)cc1Cl`, in experiment [1], the outcome was inactive. The Potency entry in experiment [2], in experiment [3], in experiment [4] and in experiment [14] was “inactive” each time. Also, the Potency in experiment [6] is 35.6 µM (active); in experiment [13], 39.9 µM (active); in experiment [8], 24.5 µM (active).
Take `NS(=O)(=O)Cc1noc2ccccc12`: in experiment [1], the compound was called inactive. The Potency entry in [2], in experiment [3], in experiment [6], in [13] and in experiment [8] was “inactive” in each case. Also, the max activation in experiment [10] is -2.52%.

Values taken from PubChem BioAssay (Tox21).
